What is called AC50 is the concentration giving half of the maximal activity seen.

Activity calls are given as the source filed them. How the source made its calls: active means hit-call score of the fitted dose curve at least 0.9, where 1 is the maximum; inactive means score below 0.9.

Among the data in PubChem BioAssay (EPA / NIEHS) are outcome and AC50 values, retold here.

Read-out in assay [1]: TIMP metallopeptidase inhibitor 2 (TIMP2), TIMP2 (gene 7077)
Briefly: BSK_KF3CT_TIMP2: BioMAP Diversity Plus: KF3CT Assay for TIMP metallopeptidase inhibitor 2 (TIMP2) Biomarker Activity (AID 2283071). To be noted: primary human keratinocytes with fibroblasts; actives raise or lower the signal. In short, it runs like this:
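TIMP-2 measured by ELISA at 24 h in human keratinocyte/fibroblast primary co-cultures exposed to chemicals. Both increases and decreases were fitted against DMSO. Parallel cultures were stained with SRB for total protein as an overt-cytotoxicity check.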

Read-out in assay [2]: Transforming growth factor beta 1 (TGFb1), TGFB1 (gene 7040)
Kind of assay: BSK_KF3CT_TGFb1: BioMAP Diversity Plus: KF3CT Assay for Transforming growth factor beta 1 (TGFb1) Biomarker Activity (AID 2283072). To be noted: primary human keratinocytes with fibroblasts; actives raise or lower the signal. The method in brief: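 ELISA quantifies TGF-b1 at 24 h post-dose in a primary human skin co-culture of keratinocytes and fibroblasts, with gain or loss judged against DMSO. Parallel SRB total-protein staining flags overt cytotoxicity.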

Read-out in assay [3]: C-C motif chemokine 2 (Homo sapiens) (UniProt P13500)
Briefly: BSK_KF3CT_MCP1: BioMAP Diversity Plus: KF3CT Assay for Monocyte Chemoattractant Protein 1 (MCP1/CCL2) Biomarker Activity (AID 2283073). To be noted: primary human keratinocytes with fibroblasts; actives raise or lower the signal. The method in brief: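 Human keratinocyte–foreskin fibroblast co-culture; MCP-1 measured by ELISA 24 h after dosing. Bidirectional fit vs DMSO; cytotoxicity tracked by SRB total protein in parallel cultures.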

Read-out in assay [4]: Matrix Metallopeptidase 9 (MMP9), MMP9 (gene 4318)
Kind of assay: BSK_KF3CT_MMP9: BioMAP Diversity Plus: KF3CT Assay for Matrix Metallopeptidase 9 (MMP9) Biomarker Activity (AID 2283074). The note with it: primary human keratinocytes with fibroblasts; actives raise or lower the signal. In short, it runs like this:
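Values come from bidirectional fitting relative to DMSO of MMP-9 levels, which were measured by ELISA. Measurements were taken 24 h after chemical dosing of a keratinocyte and foreskin fibroblast co-culture.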

Read-out in assay [5]: urokinase plasminogen activator (uPA), PLAU (gene 5328)
Kind of assay: BSK_KF3CT_uPA: BioMAP Diversity Plus: KF3CT Assay for urokinase plasminogen activator (uPA) Biomarker Activity (AID 2283075). To be noted: primary human keratinocytes with fibroblasts; actives raise or lower the signal. In short, it runs like this:
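Values derive from bidirectional fitting against DMSO controls. Keratinocyte/foreskin fibroblast co-cultures received chemical; 24 h later uPA was detected by ELISA, with SRB total-protein staining in parallel wells for overt cytotoxicity.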

Read-out in assay [6]: CD40, CD40 (gene 958)
Kind of assay: BSK_LPS_CD40: BioMAP Diversity Plus: LPS Assay for CD40 Biomarker Activity (AID 2283076). To be noted: primary human HUVEC with PBMC; actives raise or lower the signal. The method in brief: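 HUVEC plus PBMC co-culture stimulated with LPS; CD40 quantified by ELISA 24 h after compound dosing. Fitting was bidirectional relative to DMSO. SRB staining of parallel cultures flagged overt cytotoxicity.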

Read-out in assay [7]: E-selectin (Homo sapiens) (UniProt P16581)
Kind of assay: BSK_LPS_Eselectin: BioMAP Diversity Plus: LPS Assay for Eselectin Biomarker Activity (AID 2283077). To be noted: primary human HUVEC with PBMC; actives raise or lower the signal. The method in brief:
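Human umbilical vein endothelial cells co-cultured with PBMC under LPS stimulation; cell-surface E-selectin measured by ELISA 24 h after dosing. Change in either direction versus DMSO, with SRB total-protein staining in parallel cultures for cytotoxicity.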

Read-out in assay [8]: Interleukin-8 (IL8), CXCL8 (gene 3576)
Briefly: BSK_LPS_IL8: BioMAP Diversity Plus: LPS Assay for Interleukin-8 (IL8) Biomarker Activity (AID 2283078). To be noted: primary human HUVEC with PBMC; actives raise or lower the signal. In short, it runs like this:
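Human umbilical vein endothelial cells co-cultured with PBMC, LPS-stimulated, exposed to compound for 24 h. IL-8 quantified by ELISA; fitted in both directions against DMSO, with SRB total-protein staining of parallel cultures for cytotoxicity.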

A short description of assay [9]: BSK_LPS_SRB: Viability Assessment in the BioMAP Diversity Plus: LPS Assay (AID 2283079).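 Further: total protein by sulforhodamine B absorbance as a cytotoxicity measure; measured one day after compound addition; fitted in both directions against DMSO so loss or gain of signal counts.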 To be noted: primary human HUVEC with PBMC. In short, it runs like this: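 Co-culture of human umbilical vein endothelial cells and PBMC, read 24 h after dosing. Total protein by 0.1% SRB staining after 10% TCA fixation, absorbance at 560 nm; bidirectional fit against DMSO.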

Read-out in assay [10]: Interleukin-1 alpha (IL1a), IL1A (gene 3552)
Briefly: BSK_LPS_IL1a: BioMAP Diversity Plus: LPS Assay for Interleukin-1 alpha (IL1a) Biomarker Activity (AID 2283080). The note with it: primary human HUVEC with PBMC; actives raise or lower the signal. The method in brief: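 Human umbilical vein endothelial cells co-cultured with PBMC and stimulated with LPS; IL-1a measured by ELISA 24 h after dosing. Bidirectional fitting against DMSO; cytotoxicity checked by SRB staining in parallel cultures.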

Read-out in assay [11]: Monocyte Chemoattractant Protein-1 (MCP1), CCL2 (gene 6347)
Kind of assay: BSK_LPS_MCP1: BioMAP Diversity Plus: LPS Assay for Monocyte Chemoattractant Protein-1 (MCP1) Biomarker Activity (AID 2283081). The note with it: primary human HUVEC with PBMC; actives raise or lower the signal. The method in brief:
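Human umbilical vein endothelial cells co-cultured with PBMC, LPS-stimulated; secreted MCP-1 measured by ELISA 24 h after compound addition. Bidirectional curve fitting against DMSO baseline; SRB total-protein staining in parallel cultures for cytotoxicity.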

Assay [12] in a line: BSK_LPS_PGE2: BioMAP Diversity Plus: LPS Assay for Prostaglandin E2 (PGE2) Biomarker Activity (AID 2283082). The note with it: primary human HUVEC with PBMC; actives raise or lower the signal. In short, it runs like this: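 PGE2 release measured by ELISA in an LPS-activated co-culture of human umbilical vein endothelial cells and peripheral blood mononuclear cells, read at 24 h post-dosing. DMSO served as baseline for bidirectional curve fitting.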

Read-out in assay [13]: Macrophage colony-stimulating factor (MCSF), CSF1 (gene 1435)
Kind of assay: BSK_LPS_MCSF: BioMAP Diversity Plus: LPS Assay for Macrophage colony-stimulating factor (MCSF) Biomarker Activity (AID 2283083). The note with it: primary human HUVEC with PBMC; actives raise or lower the signal. In short, it runs like this:
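HUVEC–PBMC co-culture, M-CSF measured by ELISA 24 h after chemical dosing. Fitted in both directions relative to DMSO as negative control; overt cytotoxicity assessed by SRB total-protein staining in parallel cultures.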

Read-out in assay [14]: Tissue Factor, F3 (gene 2152)
Kind of assay: BSK_LPS_TissueFactor: BioMAP Diversity Plus: LPS Assay for Tissue Factor Biomarker Activity (AID 2283084). To be noted: primary human HUVEC with PBMC; actives raise or lower the signal. The method in brief:
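Human umbilical vein endothelial cells co-cultured with PBMC were dosed with compound. Cell-surface CD142 was measured by ELISA 24 h later. Activity was fitted bidirectionally against DMSO, with SRB total-protein staining in parallel cultures for cytotoxicity.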

Read-out in assay [15]: Tumor necrosis factor (Homo sapiens) (UniProt P01375)
Kind of assay: BSK_LPS_TNFa: BioMAP Diversity Plus: LPS Assay for Tumour Necrosis Factor alpha (TNFa) Biomarker Activity (AID 2283085). To be noted: primary human HUVEC with PBMC; actives raise or lower the signal. The method in brief: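 TNFa was quantified by ELISA in LPS-activated co-cultures of human endothelial cells and PBMC, 24 h post-dosing. Both increases and decreases versus DMSO were fitted.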

Read-out in assay [16]: Vascular cell adhesion molecule 1 (VCAM1), VCAM1 (gene 7412)
Kind of assay: BSK_LPS_VCAM1: BioMAP Diversity Plus: LPS Assay for Vascular cell adhesion molecule 1 (VCAM1) Biomarker Activity (AID 2283086). To be noted: primary human HUVEC with PBMC; actives raise or lower the signal. In short, it runs like this:
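VCAM-1 quantified by ELISA in an LPS-activated co-culture of human endothelial cells and peripheral blood mononuclear cells, read 24 h post-treatment. Fitted in both directions versus DMSO; parallel SRB staining flags overt cytotoxicity.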

Read-out in assay [17]: CD38, CD38 (gene 952)
Briefly: BSK_SAg_CD38: BioMAP Diversity Plus: SAg Assay for CD38 Biomarker Activity (AID 2283087). To be noted: primary human HUVEC with PBMC; actives raise or lower the signal. The method in brief:
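CD38 quantified by ELISA (fluorescence) in a superantigen-activated endothelial cell–PBMC co-culture at 24 h post-dose. Activity fitted in both directions relative to DMSO; parallel SRB and Alamar Blue cytotoxicity read-outs.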

Read-out in assay [18]: CD40, CD40 (gene 958)
Kind of assay: BSK_SAg_CD40: BioMAP Diversity Plus: SAg Assay for CD40 Biomarker Activity (AID 2283088). To be noted: primary human HUVEC with PBMC; actives raise or lower the signal. The method in brief:
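HUVEC plus PBMC co-culture, superantigen-activated, with CD40 read by ELISA 24 h after dosing. Curves fitted in both directions against DMSO. Overt cytotoxicity checked by parallel SRB total-protein staining.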

Read-out in assay [19]: CD69, CD69 (gene 969)
Briefly: BSK_SAg_CD69: BioMAP Diversity Plus: SAg Assay for CD69 Biomarker Activity (AID 2283089). The note with it: primary human HUVEC with PBMC; actives raise or lower the signal. In short, it runs like this:
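Endothelial/PBMC co-culture; chemical added; 24 h incubation; CD69 ELISA with fluorescence detection; bidirectional fit vs DMSO.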

Read-out in assay [20]: Monocyte Chemoattractant Protein-1 (MCP1), CCL2 (gene 6347)
Briefly: BSK_SAg_MCP1: BioMAP Diversity Plus: SAg Assay for Monocyte Chemoattractant Protein-1 (MCP1) Biomarker Activity (AID 2283090). To be noted: primary human HUVEC with PBMC; actives raise or lower the signal. In short, it runs like this: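 Values derive from bidirectional fitting of ELISA-measured MCP1 against DMSO controls. Readings were taken 24 h after dosing human vascular endothelial cells co-cultured with peripheral blood mononuclear cells under superantigen stimulation.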

Sequence of Tumor necrosis factor (Homo sapiens) (P01375 whole entry, looked up): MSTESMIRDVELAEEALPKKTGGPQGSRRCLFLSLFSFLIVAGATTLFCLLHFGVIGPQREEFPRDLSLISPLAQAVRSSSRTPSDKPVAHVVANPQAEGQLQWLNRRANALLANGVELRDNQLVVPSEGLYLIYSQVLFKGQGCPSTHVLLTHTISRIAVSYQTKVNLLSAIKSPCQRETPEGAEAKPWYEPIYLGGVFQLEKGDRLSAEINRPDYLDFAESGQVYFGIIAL
Sequence of E-selectin (Homo sapiens) (P16581 whole entry, looked up): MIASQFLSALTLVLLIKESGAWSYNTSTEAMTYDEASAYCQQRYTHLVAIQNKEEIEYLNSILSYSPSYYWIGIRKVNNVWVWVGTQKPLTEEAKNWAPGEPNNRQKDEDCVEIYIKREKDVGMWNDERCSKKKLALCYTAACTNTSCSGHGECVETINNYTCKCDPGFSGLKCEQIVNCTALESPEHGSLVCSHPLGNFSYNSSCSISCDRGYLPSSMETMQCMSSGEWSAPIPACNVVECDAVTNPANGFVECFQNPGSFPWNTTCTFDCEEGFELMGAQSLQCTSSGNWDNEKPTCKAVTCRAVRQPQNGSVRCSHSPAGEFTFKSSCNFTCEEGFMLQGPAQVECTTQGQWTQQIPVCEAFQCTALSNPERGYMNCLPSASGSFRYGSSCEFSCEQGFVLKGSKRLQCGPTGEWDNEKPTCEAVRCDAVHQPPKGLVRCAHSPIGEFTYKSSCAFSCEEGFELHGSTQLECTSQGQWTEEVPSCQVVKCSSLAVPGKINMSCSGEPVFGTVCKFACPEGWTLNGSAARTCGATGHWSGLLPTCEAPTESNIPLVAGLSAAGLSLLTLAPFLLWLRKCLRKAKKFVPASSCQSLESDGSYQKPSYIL

Regarding `CNC(=O)/C=C(\C)OP(=O)(OC)OC`, the result in assay [1], in [2], in [3], in assay [4], in assay [5] and in assay [6] was inactive. In addition, the outcome in assay [7], in [8], in [9], in assay [10], in [11] and in assay [12] was inactive. The outcome in assay [13], in [14], in assay [15], in assay [16], in assay [17] and in assay [18] was inactive. Moreover, the result in assay [19] and in assay [20] was inactive.
For `CNC(=O)Oc1cccc(N=CN(C)C)c1`, the outcome in [1], in [2], in assay [3], in assay [4], in assay [5] and in assay [9] was inactive. Besides, the outcome in [10], in assay [11], in assay [12], in [13], in assay [15] and in assay [19] was inactive. The result in [20] was inactive. The AC50 in assay [6] was 13.5 µM (active); in assay [7] it was 20 µM (active); in assay [8], 20 µM (active); in assay [14], 26.5 µM (active); in assay [16] it was 17.4 µM (active); in assay [17], 33 µM (active). Also, in [18], the AC50 is 34.6 µM (active).
